A short description of assay [1]: resazurin metabolic signal in HepG2 cells – cell-based, resazurin fluorescence, 24 h, PK04 Diversity Set, profiling panel (AID 1172). Note: test concentration not given here. As to conditions: HepG2 viability, higher = more signal. A general note: The colour change of resazurin is a common sign of viable cells or microbes.
Assay [2] in a line: budding yeast growth changes without added modifier – OD600, strain BY4716, 24 h, basal condition, primary screen (AID 1173). As to conditions: S. cerevisiae BY4716 growth, OD600, 24 h; higher = more signal, called active from +8 up or from −8 down.
The nature of assay [3]: viability profiling in MM1S myeloma cells – cell-based, resazurin fluorescence, basal, 24 h, PK04 Diversity Set, profiling panel (AID 1174).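 Note: MM1S multiple myeloma cell line; test concentration not given here.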 The conditions noted are these: higher = more signal, called active from +8 up or from −8 down.
For assay [4], the target named is Dihydroorotate dehydrogenase (quinone), mitochondrial (Plasmodium falciparum (isolate 3D7)) (UniProt Q08210). Put plainly: inhibition of P. falciparum DHODH – biochemical, C-terminal His tag, absorbance 600 nm, primary screen (AID 1175).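 Note: recombinant parasite enzyme with a five histidine tag at its C terminus; test concentration not given here.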 As to conditions: PfDHODH enzyme, DCIP absorbance 600 nm; higher = more signal, called active from +8 up or from −8 down.
Sequence of Dihydroorotate dehydrogenase (quinone), mitochondrial (Plasmodium falciparum (isolate 3D7)) (Q08210 whole entry, looked up): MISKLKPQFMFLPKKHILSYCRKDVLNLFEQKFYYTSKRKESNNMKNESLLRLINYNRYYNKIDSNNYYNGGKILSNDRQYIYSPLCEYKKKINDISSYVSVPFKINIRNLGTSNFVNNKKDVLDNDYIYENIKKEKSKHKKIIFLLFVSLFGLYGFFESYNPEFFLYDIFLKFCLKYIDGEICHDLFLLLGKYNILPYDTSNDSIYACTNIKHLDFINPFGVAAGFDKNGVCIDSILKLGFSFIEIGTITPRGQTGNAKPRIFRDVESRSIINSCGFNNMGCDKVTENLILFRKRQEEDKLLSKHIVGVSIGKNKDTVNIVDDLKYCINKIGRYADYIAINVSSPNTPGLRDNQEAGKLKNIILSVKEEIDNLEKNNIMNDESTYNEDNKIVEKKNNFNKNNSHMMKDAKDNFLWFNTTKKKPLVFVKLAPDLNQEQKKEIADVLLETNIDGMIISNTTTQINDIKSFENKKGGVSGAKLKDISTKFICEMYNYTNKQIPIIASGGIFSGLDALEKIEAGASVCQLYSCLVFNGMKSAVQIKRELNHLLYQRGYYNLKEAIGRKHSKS
The nature of assay [5]: inhibition of PAO1 biofilm formation – strain PAO1, LB-PBS medium, absorbance 600 nm, primary screen (AID 1176). Note: test concentration not given here. As to conditions: P. aeruginosa PAO1 growth/biofilm, A600, 12 h; higher = more signal.
Assay [6] can be described thus: growth modulation of vineyard yeast isolate – strain RM11-1a, OD600, basal, 24 h, primary screen (AID 1177).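 Note: cultures grown under basal conditions with no added stressor; test concentration not given here.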 The conditions noted are these: S. cerevisiae RM11-1a growth, OD600, 24 h; higher = more signal, called active from +8 up or from −8 down.
Assay [7] is described as follows: growth of efflux-deficient E. coli DRC39 – strain DRC39, OD650, 24 h, E. coli filamentation inducers, primary screen (AID 1178).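 Note: growth measured as culture turbidity by optical density at 650 nm; test concentration not given here.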 The conditions noted are these: E. coli DRC39 acrAB, higher = more signal, called active from +8 up or from −8 down.
The nature of assay [8]: growth of efflux-deficient E. coli DRC39 – strain DRC39, OD650, 48 h, E. coli filamentation inducers, primary screen (AID 1179).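 Note: screen aims at cell division blockers that make cells filament.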 As to conditions: E. coli DRC39 delta-acrAB growth, higher = more signal, called active from +8 up or from −8 down.
Assay [9] can be described thus: viability profiling in RPMI8226 myeloma cells – cell-based, resazurin fluorescence, basal, 24 h, PK04 Diversity Set, profiling panel (AID 1180).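 Note: RPMI8826 multiple myeloma cell line at 5000 cells per well; test concentration not given here.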 The conditions noted are these: higher = more signal.
Assay [10] deals with E3 ubiquitin-protein ligase XIAP (Homo sapiens) (UniProt P98170). The assay is described as follows: small molecules binding XIAP protein – biophysical, small-molecule microarray, fluorescence 635 nm, primary screen (AID 1181).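 Note: score merges 667 nm emission and signal to noise over triplicate slides.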 The conditions noted are these: higher = more signal.
Sequence of E3 ubiquitin-protein ligase XIAP (Homo sapiens) (P98170 whole entry, looked up): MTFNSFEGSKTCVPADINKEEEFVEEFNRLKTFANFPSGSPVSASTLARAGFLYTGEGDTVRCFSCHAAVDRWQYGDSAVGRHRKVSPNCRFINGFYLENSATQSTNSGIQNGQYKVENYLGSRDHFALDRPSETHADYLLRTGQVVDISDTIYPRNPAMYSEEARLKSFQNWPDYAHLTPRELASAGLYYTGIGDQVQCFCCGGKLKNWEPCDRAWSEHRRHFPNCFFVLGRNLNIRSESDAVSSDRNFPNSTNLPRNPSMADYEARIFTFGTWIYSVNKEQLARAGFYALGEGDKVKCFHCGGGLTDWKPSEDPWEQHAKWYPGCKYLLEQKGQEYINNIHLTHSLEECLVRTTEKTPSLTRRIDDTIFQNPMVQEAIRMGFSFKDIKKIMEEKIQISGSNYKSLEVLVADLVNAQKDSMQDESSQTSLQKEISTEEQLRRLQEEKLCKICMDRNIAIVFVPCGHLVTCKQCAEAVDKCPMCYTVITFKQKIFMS

The source made the active and inactive calls. Unless noted, the rule behind the calls is not given here.

Turning to `COCCCNC(=O)[C@@]1(Cc2ccccc2I)c2ccccc2C(=O)N(C2CCCCC2)[C@H]1c1ccc(CO)cc1`, the z-score was 1.12 in assay [1]; -0.6 (inactive) in [2]; 0.28 (inactive) in assay [3]; 1.13 (inactive) in assay [5]; -0.244 (inactive) in assay [6]; 0.319 (inactive) in assay [7]. The figures for the z-score in assay [8] and in [9] were 0.26 (inactive) and 0.448, respectively. The composite z-score in assay [4] is 0.154 (inactive); in assay [10], -0.0343.
`CCCCC(=C=CC[C@H](O)c1cccc(OCCO)c1)C[C@H](O)c1cc(Cl)cc(Cl)c1O`: the z-score was 1.89 in assay [1]; -2.65 (inactive) in [2]; 0.356 (inactive) in assay [3]; 0.318 (inactive) in [5]; 0.275 (inactive) in assay [6]; 1.07 (inactive) in assay [7]. Moreover, the z-score is 0.923 (inactive) in [8] and 0.242 in assay [9]. For the same molecule, the results for the composite z-score in assay [4] and in assay [10] were 0.189 (inactive) and -0.206, respectively.
For the molecule `[N-]=[N+]=NCc1ccccc1[C@H]1OC(c2ccc(OCCCO)cc2)=N[C@@]1(CCS(=O)(=O)c1ccccc1)C(=O)O`, the z-score in assay [1] is 0.086; in [2] it was -1.04 (inactive); in assay [3], -0.389 (inactive); in assay [5], -0.0304 (inactive); in assay [6] it was -0.81 (inactive); in [7] it was -0.589 (inactive). In addition, the values for the z-score in assay [8] and in assay [9] were -0.336 (inactive) and 0.0678, respectively. Also, the composite z-score in assay [4] was -1.14 (inactive); in [10] it was 0.273.
In the case of `COCCOC(=O)N1C(=O)[C@@]2(c3cc(C#CCC(C(=O)OC)C(=O)OC)ccc31)[C@H](C(N)=O)[C@H]1C(=O)O[C@H](c3ccccc3)[C@H](c3ccccc3)N1[C@@H]2c1ccccc1OCCO`, the z-score was -0.0131 in assay [1]; -0.65 (inactive) in assay [2]; -1.99 (inactive) in assay [3]; 3.05 (inactive) in assay [5]; -0.243 (inactive) in [6]; 0.664 (inactive) in assay [7]. Moreover, the z-score in assay [8] was 1.42 (inactive); in [9] it was -5.51. The values for the composite z-score in assay [4] and in [10] were -7.07 (inactive) and 0.231, respectively.
As for `COCCOC(=O)N1C(=O)[C@@]2(c3cc(C#CCNC(N)=O)ccc31)[C@H](C(=O)N1CCN(c3ncccn3)CC1)[C@H]1C(=O)O[C@H](c3ccccc3)[C@H](c3ccccc3)N1[C@@H]2c1ccc(O)cc1`, the z-score in assay [1] is -0.203; in assay [2] it was -0.171 (inactive); in assay [3], 0.0034 (inactive); in [5], 1.13 (inactive); in assay [6] it was -0.34 (inactive); in [7], 0.589 (inactive). Besides, the values for the z-score in [8] and in assay [9] were 1.15 (inactive) and 0.436, respectively. Moreover, the composite z-score in assay [4] is 0.386 (inactive); in assay [10] it was -0.0129.
As for `CC(C)c1ccc(NN2C(C(O)c3ccccc3)C=CC3C(=O)N(c4ccccc4)C(=O)C32)cc1` (stereo not given), the z-score is 0.685 in [1]; -1.79 (inactive) in [2]; -2.57 (inactive) in assay [3]; 1.16 (inactive) in assay [5]; 1.58 (inactive) in [6]; 0.493 (inactive) in [7]. For the same molecule, the values for the z-score in [8] and in assay [9] were 0.289 (inactive) and 0.039, respectively. Further, the results for the composite z-score in assay [4] and in [10] were 1.25 (inactive) and -0.0669, respectively.
Turning to `CN1C(=O)C2C=CC(C(O)c3ccc([N+](=O)[O-])cc3)N(Nc3ccccc3)C2C1=O` (stereo not given), the z-score in assay [1] was -1.83; in assay [2] it was -1.21 (inactive); in assay [3], -1.03 (inactive); in [5], 1.1 (inactive); in assay [6], 0.114 (inactive); in assay [7], -0.987 (inactive). For the same molecule, the z-score is -1.16 (inactive) in assay [8] and -1.44 in assay [9]. The composite z-score in [4] is 0.003 (inactive); in assay [10], -0.0476.
`CN(C)CCCC[C@@H]1NC(=O)[C@H]2C[C@@H](C(=O)NCCCCCCNC(=O)CS)[C@@H](c3cccc(OCCO)c3)N2C1=O`: the z-score is -0.27 in assay [1]; -0.587 (inactive) in assay [2]; -0.956 (inactive) in [3]; 0.463 (inactive) in [5]; -0.511 (inactive) in assay [6]; 0.329 (inactive) in assay [7]. Besides, the figures for the z-score in [8] and in [9] were 0.0044 (inactive) and -0.713, respectively. Also, the composite z-score is -0.237 (inactive) in assay [4] and -0.177 in assay [10].
For the molecule `COC(=O)C1(CC(C)C)C=C2C(=C(C)C(=O)C2C)CN1` (stereo not given), the z-score was -1.23 in assay [1]; 1.84 (inactive) in assay [2]; -1.78 (inactive) in assay [3]; 0.715 (inactive) in assay [5]; 0.386 (inactive) in assay [6]; -0.43 (inactive) in assay [7]. For the same molecule, the results for the z-score in assay [8] and in assay [9] were -0.078 (inactive) and -1.8, respectively. Besides, the composite z-score in [4] is -1.11 (inactive); in [10], 0.0408.
With `CC(C)c1ccc(NN2C(C(O)C3CCCCC3)C=CC3C(=O)N(c4ccccc4)C(=O)C32)cc1` (stereo not given), the z-score is -0.454 in assay [1]; -0.618 (inactive) in assay [2]; -1.12 (inactive) in assay [3]; 1.52 (inactive) in assay [5]; 0.409 (inactive) in assay [6]; -0.148 (inactive) in assay [7]. Moreover, the z-score in [8] was 0.51 (inactive); in assay [9] it was -0.675. Besides, the composite z-score in assay [4] was -0.74 (inactive); in [10] it was 0.0471.
For `CCCCC(=C=CC[C@@H](O)c1ccccc1OCCO)C[C@@H](O)c1ccccn1`, the z-score was 0.687 in assay [1]; -1.72 (inactive) in [2]; 0.538 (inactive) in assay [3]; 0.354 (inactive) in assay [5]; -0.506 (inactive) in assay [6]; 1.04 (inactive) in assay [7]. Further, the z-score in assay [8] was 0.52 (inactive); in assay [9] it was 0.805. The composite z-score in assay [4] is -7.64 (inactive); in [10] it was -0.287.
Regarding `COc1ccc([Si](C)(C)[C@@H]2[C@@H](CC(=O)N3CCC[C@H]3CO)O[C@]3(C(=O)N(Cc4cccc(N5C(=O)c6cccc7cccc5c67)c4)c4ccccc43)[C@H]2C)cc1`, the z-score was -0.49 in [1]; 0.313 (inactive) in assay [2]; -1.84 (inactive) in assay [3]; 0.343 (inactive) in [5]; 0.0797 (inactive) in assay [6]; 0.995 (inactive) in assay [7]. The z-score in assay [8] is 0.787 (inactive); in assay [9], -1.53. The composite z-score in assay [4] was -1.54 (inactive); in assay [10], 0.0834.

For the origin of these results see PubChem BioAssay.
